LANA-H2B inh – blockers of LANA interaction with H2A/H2B – biochemical, FP readout, HTS, primary screen | cell-free LANA-H2A/H2B peptide, fluorescence polarization | 320,000 compounds, 0.6% hits | inhibition, % (concentration not given with the values); in the data active = inhibition mostly above about 10%, no sharp cut-off; inactive = mostly below about 6.7%
HTR2A ag – mouse Htr2a agonists via beta-arrestin recruitment, primary screen, cell-based, luminescence; activation, % at 7.6 µM; AID 624169, 2012; CHO-K1 mHTR2A beta-arrestin complementation; percent of 30 µM serotonin response; 360,000 compounds, 0.66% hits;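 active = activation above a run cutoff, the mean activation of all tested compounds plus 3 SD, cut at about 14% in these data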
TLR4-MyD88 BLA – inhibitors of TLR4-MyD88 association in cells, primary screen, cell-based, HeLa CL3-4, BLA complementation, FRET ratio. Toll-like receptor 4 (Homo sapiens) + Myeloid differentiation primary response protein …. HeLa CL3-4 TLR4/MyD88 BLA complementation. inhibition, % at 8.4 µM. 200,000 compounds, 0.18% hits; in the data active = inhibition above about 25%
Rtt109 Vps75 – inhibitors of C. albicans Rtt109/Vps75 HAT, primary screen, biochemical, ThioGlo CoA-SH fluorescence, plate reader | Histone acetyltransferase RTT109 (Candida albicans (strain SC5314 / ATCC MYA-2876)), … | purified Rtt109/Vps75, 4 h | inhibition, % at 34.9 µM | 330,000 compounds, 0.16% hits;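 active = inhibition of at least 50% in every replicate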
TLR9-MyD88 inh – inhibitors of TLR9-MyD88 association in cells, primary screen, cell-based, CHO, BLA complementation, fluorescence | CCF4 FRET ratio | inhibition, % at 4.98 µM | 340,000 compounds, 0.21% hits | AID 504734, 2011 | Toll-like receptor 9 (Homo sapiens) + Myeloid differentiation primary response protein …;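 active = inhibition above the mean over all tested compounds plus 3 SD, cut at about 21% in these data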
Target sequence (Q99836 whole entry, looked up): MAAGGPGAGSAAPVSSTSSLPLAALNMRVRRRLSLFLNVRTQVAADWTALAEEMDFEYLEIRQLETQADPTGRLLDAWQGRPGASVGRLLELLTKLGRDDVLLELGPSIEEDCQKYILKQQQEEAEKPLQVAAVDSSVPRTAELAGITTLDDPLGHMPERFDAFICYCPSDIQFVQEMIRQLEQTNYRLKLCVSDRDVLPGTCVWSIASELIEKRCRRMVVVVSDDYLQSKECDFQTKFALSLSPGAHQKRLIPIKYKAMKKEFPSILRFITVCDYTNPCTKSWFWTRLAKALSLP
Target sequence (Q9NR96 whole entry, looked up): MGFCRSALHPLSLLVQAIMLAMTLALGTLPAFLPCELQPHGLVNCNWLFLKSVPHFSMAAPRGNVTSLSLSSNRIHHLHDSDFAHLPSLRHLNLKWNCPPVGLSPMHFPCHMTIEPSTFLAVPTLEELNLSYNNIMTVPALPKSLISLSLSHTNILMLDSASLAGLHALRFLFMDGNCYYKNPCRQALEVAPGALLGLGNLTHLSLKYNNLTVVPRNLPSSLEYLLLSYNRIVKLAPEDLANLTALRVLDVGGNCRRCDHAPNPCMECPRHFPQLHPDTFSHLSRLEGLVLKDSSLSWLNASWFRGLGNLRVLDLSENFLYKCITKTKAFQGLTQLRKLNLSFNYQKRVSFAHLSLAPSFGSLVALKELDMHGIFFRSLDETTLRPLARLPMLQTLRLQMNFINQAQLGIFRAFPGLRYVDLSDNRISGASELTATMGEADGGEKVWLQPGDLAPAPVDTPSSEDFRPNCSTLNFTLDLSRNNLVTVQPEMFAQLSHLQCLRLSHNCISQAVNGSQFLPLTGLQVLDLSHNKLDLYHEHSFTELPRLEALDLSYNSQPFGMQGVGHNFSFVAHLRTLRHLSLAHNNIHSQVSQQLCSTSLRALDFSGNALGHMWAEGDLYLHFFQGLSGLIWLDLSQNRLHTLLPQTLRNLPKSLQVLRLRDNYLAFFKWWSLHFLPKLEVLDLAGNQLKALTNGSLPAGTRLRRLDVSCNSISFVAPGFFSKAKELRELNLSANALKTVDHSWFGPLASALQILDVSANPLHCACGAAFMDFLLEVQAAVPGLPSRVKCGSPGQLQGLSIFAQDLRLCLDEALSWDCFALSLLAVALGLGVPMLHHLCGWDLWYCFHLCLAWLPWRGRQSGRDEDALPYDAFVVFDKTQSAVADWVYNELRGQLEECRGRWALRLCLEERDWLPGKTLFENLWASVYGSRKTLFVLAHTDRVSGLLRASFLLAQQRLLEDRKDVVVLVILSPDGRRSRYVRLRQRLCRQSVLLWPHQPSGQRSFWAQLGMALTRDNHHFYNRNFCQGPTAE
NOD2-RIPK2 inh – NOD2-RIPK2 binding disruptors in cells, primary screen, fluorescence, CHO cells, BLA complementation; 360,000 compounds, 0.38% hits; Receptor-interacting serine/threonine-protein kinase 2 (Homo sapiens), O43353; CCF4 ratio; inhibition, % at 4.98 µM; in the data active = inhibition above about 21%
Numbers stand for hits; n = inactive; u = inconclusive; x = no result shown; + = active, no number; ! = not confirmed by another sample. This is a sample that favours compounds with a hit; in the whole collection about 1.8% have one here.

SMILES | LANA-H2B inh | HTR2A ag | TLR4-MyD88 BLA | Rtt109 Vps75 | TLR9-MyD88 inh | NOD2-RIPK2 inh
Cc1cc(C)c(S(=O)(=O)Nc2ccc(C(N)=O)cc2)c(C)c1 | n | n | n | n | n | n
O=[N+]([O-])/C=C/c1c(OCc2ccccc2)ccc2ccccc12 | n | n | n | n | 27 | 82
CN(CC(=O)Nc1ccc(Cl)cc1)C(=O)c1cccc(S(=O)(=O)NCc2ccccc2)c1 | n | n | x | 60 | n | n
CCOC(=O)C1=C(C)NC(C)=C(C(=O)OCC)C1C(=O)OCC(=O)NCCc1ccc(S(N)(=O)=O)cc1 | n | n | x | 53 | n | n
CCc1nc2ccc(C(=O)N(C)CCCN(C)C)cn2c1N(C)C(=O)C1CCCCC1 | x | n | x | x | x | n
COc1ccc(Cc2c(-c3ccc(F)cc3)nc3cc(C)c(Br)c(C)n23)c(C)c1 | x | n | x | x | x | n
CC1CCCCC1N(C)C1CCN(C(=O)CNC(=O)/C=C/c2cccc(Cl)c2)CC1 (stereo unspecified) | n | n | x | 51 | n | n
CCOc1ccc(N2C(=O)CC(Sc3ccccc3C(=O)O)C2=O)c([N+](=O)[O-])c1 (stereo unspecified) | n | n | n | 65 | n | n
Cc1ccc(C)c(-n2ccnc2SCC(=O)c2c(N)n(C3CC3)c(=O)[nH]c2=O)c1 | + | n | x | n | n | n
O=C(CC1C(=O)NCCN1Cc1cccc(C(F)(F)F)c1)NC1CCCCCC1 (stereo unspecified) | n | n | x | n | n | n
CCCS(=O)(=O)NC(=O)C1(C)CCN(C(=O)c2cccc(C)c2C)C1 (stereo unspecified) | x | n | x | x | x | n
CC(=O)Nc1cccc(N)c1 | 28 | n | x | n | n | n
COc1ccc(C(C)=O)cc1CSc1nc2ccccc2c(=O)n1-c1ccccc1 | n | n | n | n | n | n
CC(C)CC(N)c1csc(Nc2ccccn2)n1 (stereo unspecified) | x | n | x | x | x | n
COc1ccc(Nc2cccccc2=O)cc1 | n | n | n | n | n | n
CCN(CC)CCNC(=O)C(=O)Nc1cc2c3c(c1)CCC(=O)N3CCC2 | 0.9 | n | x | n | n | n
CN(C(=O)CS(=O)(=O)c1cn(CC(=O)N2CCOCC2)c2ccccc12)c1ccccc1 | 33.8 | n | n | n | n | n
COc1ccc(C(C)(O)c2nc(-c3cccc(C(C)C)c3)cs2)cc1 (stereo unspecified) | x | n | x | x | x | n
Cc1nc2ccc(C(=O)NCCCn3ccnc3)cn2c1N(C)CC1CCCCC1 | x | n | x | x | x | n
CCOC(=O)C1C(=O)OC2(CCOC(C)(C)C2)C1C(=O)OCC (stereo unspecified) | 29 | n | n | n | n | n
CCOC(=O)C1CCN(C(=O)c2ccc(N3CCOCC3)c([N+](=O)[O-])c2)CC1 | 21 | n | x | n | n | n
CN(C(=O)CN1C(=O)S/C(=C\c2ccc(Cl)cc2)C1=O)C1CCS(=O)(=O)C1 (stereo unspecified) | 11.3 | n | x | n | n | n
CS(=O)(=O)c1ccc(Cl)c(NC(=O)c2ccc(-n3cncn3)c([N+](=O)[O-])c2)c1 | x | n | x | x | n | n
CCCCCc1ccc(OCCCC[n+]2cccc(C)c2)c(CCCCC)c1 | n | n | n | 72.6 | n | n
CNc1ccc2c3c(cccc13)C(=O)N(C)C2=O | 88 | n | x | n | n | n
SMILES | LANA-H2B inh | HTR2A ag | TLR4-MyD88 BLA | Rtt109 Vps75 | TLR9-MyD88 inh | NOD2-RIPK2 inh
O=C(Nc1ccc(F)cc1)C(c1ccnc2ccccc12)N1CCN(C(=O)c2ccco2)CC1 (stereo unspecified) | x | n | x | x | x | n
CCN1/C(=C/C=C/c2sc3ccccc3[n+]2CC)Sc2ccccc21 | n | n | x | 66 | n | n
Cc1cccc(-n2ncc3c2CCCC3NC(=O)CCN2CCCCO2)c1C (stereo unspecified) | n | n | x | n | n | n
CC(=O)Nc1ccc(S(=O)(=O)NC2=C(N3CCN(Cc4ccccc4)CC3)C(=O)c3ccccc3C2=O)cc1 | + | n | n | n | n | n
O=C(NC1CC1)c1ccc(-n2cccc2)cc1 | 99 | n | n | n | n | n
CCc1ccc(N2C(=O)CN(Cc3cccs3)C2=S)cc1 | + | n | n | n | n | n
Cc1cc(CNC[C@H]2O[C@@H](n3cnc4c(N)ncnc43)[C@H](O)[C@@H]2O)no1 | x | n | x | x | n | n
Cc1cccc(C)c1NC(=O)C(c1ccccc1)n1c(=O)c(-c2ccco2)nc2ccccc21 (stereo unspecified) | x | n | x | x | x | n
COc1cc(S(=O)(=O)N(Cc2ccccc2)Cc2ccccn2)ccc1-n1cnnn1 | n | n | n | n | n | n
Cc1ccc(C)c(C(=O)COC(=O)CCCC(=O)Nc2cc(C(F)(F)F)ccc2Cl)c1 | 12 | n | n | n | n | n
COc1cc(CCC(=O)N2CCN(S(=O)(=O)c3ccc(C)cc3)CC2)cc(OC)c1OC | n | n | x | n | n | n
COc1ccccc1N1CCN(CC(O)COc2cccc3ccccc23)CC1 (stereo unspecified) | 23.5! | n | n | n | n | n
O=C(c1cc[n+]([O-])cc1)N1CCCC(N2CCN(c3cccc(C(F)(F)F)c3)CC2)C1 (stereo unspecified) | 21.0 | n | x | n | n | n
c1ccc(-c2ccc3nncn3c2)cc1 | x | n | x | x | x | n
COc1ccc([C@H]2CC(=O)C[C@@H](CCn3cc(-c4ccccn4)nn3)O2)cc1 | x | n | x | x | x | n
Cc1ccc(CN2CC(N3CC=CC3)CS2(=O)=O)cc1 (stereo unspecified) | x | n | x | x | x | n
O=C(NCc1cccnc1)c1cc(C2CCCCN2C(=O)c2ccccc2)on1 (stereo unspecified) | x | n | x | x | x | n
CCC(=O)NC1=C(Cl)C(=O)C(NC(=O)CC)=C(Cl)C1=O | x | n | x | n | n | 23
CO[C@H]1C=CO[C@@]2(C)Oc3c(C)c(O)c4c(O)c(c(C=NN5CCN(C)CC5)c(O)c4c3C2=O)NC(=O)C(C)=CC=C[C@H](C)[C@H](O)[C@@H](C)[C@@H](O)[C@@H](C)[C@H](OC(C)=O)[C@@H]1C | 48.8! | n | n | u | n | n
CCCc1nc2c(C)cc(Br)cn2c1Cc1ccc(C)cc1 | x | n | x | x | x | n
Cc1cc(C)c(CSc2ncc(-c3ccc([N+](=O)[O-])cc3)[nH]2)c(C)c1 | n | n | n | n | n | 41
CCN(C[C@H]1N[C@@](Cc2ccccc2)(C(=O)OC)[C@H]2C(=O)N(C)C(=O)[C@@H]12)C(=O)NC(C)C | + | n | x | n | n | n
CCOC(=O)[C@]12CCC=C1N(Cc1ccco1)C(=O)[C@H](CC(=O)N1CCOCC1)C2 | x | n | x | x | x | n
O=C(NCC[C@@H]1CC[C@@H](NS(=O)(=O)Cc2ccccc2)[C@@H](CO)O1)C1CC1 | x | n | x | x | x | n

Bioassay records as filed in PubChem.
